Experimental findings from PubChem BioAssay (NCATS) are described below.

Results filed as inconclusive are left out. Values without a mark were called inactive. The source made the active and inactive calls. Calls come from the whole dose curve; as a rule, active = well fitted curve in the direction sought with a large enough effect; inconclusive = small, poorly fitted or top-dose-only effect, or another doubt; inactive = no such curve, though single readings can be large; an effect the other way counts as inactive or inconclusive.

In experiment [1] the target is Rap guanine nucleotide exchange factor 3 (Homo sapiens) (UniProt O95398). Nature of the experiment: Confirmatory qHTS for agonist of cAMP-regulated guanine nucleotide exchange factor 3 (EPAC1) (AID 1645881).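 Note: EPAC1 catalysed release of BODIPY-GDP from Rap1B seen as fluorescence loss; 100% = effect of cAMP agonist control; nearly all actives have a fitted effect of over 75% in size.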 For orientation: In qHTS, concentration-response curves come from the screen itself.
Sequence of Rap guanine nucleotide exchange factor 3 (Homo sapiens) (O95398 whole entry, looked up): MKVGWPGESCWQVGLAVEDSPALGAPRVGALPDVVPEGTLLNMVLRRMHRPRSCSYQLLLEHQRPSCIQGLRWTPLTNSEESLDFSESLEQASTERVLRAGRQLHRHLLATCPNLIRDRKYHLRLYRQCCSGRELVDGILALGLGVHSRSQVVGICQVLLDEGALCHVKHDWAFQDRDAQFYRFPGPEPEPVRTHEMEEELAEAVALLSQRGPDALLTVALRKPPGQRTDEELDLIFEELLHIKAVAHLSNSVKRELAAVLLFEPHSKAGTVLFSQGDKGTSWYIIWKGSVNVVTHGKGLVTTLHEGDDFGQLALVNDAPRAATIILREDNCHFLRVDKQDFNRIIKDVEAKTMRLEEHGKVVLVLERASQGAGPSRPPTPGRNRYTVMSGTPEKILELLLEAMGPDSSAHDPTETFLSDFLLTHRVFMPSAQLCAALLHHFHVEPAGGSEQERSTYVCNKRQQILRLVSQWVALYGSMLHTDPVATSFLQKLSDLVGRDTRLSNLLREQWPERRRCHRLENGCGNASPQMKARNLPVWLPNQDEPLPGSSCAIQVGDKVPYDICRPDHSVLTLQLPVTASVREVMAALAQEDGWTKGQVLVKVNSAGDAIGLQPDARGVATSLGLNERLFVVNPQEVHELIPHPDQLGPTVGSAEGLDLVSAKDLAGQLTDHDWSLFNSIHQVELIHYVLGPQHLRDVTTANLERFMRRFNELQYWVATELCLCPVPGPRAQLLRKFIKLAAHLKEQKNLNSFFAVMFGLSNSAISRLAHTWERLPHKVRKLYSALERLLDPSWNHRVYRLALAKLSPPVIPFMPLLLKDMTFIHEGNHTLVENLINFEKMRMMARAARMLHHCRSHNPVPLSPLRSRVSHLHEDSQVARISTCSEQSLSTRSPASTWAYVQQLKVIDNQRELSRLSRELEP
Experiment [2] deals with Rap guanine nucleotide exchange factor 4 (Homo sapiens) (UniProt Q8WZA2). Nature of the experiment: Confirmatory qHTS for agonist of cAMP-regulated guanine nucleotide exchange factor 4 (EPAC2) (AID 1645884).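 Note: nucleotide exchange releases bodipy-GDP from Rap1 and this lowers its fluorescence; % is set by controls: 0 for no effect and ±100 for the full control effect; nearly all actives have a fitted effect of over 65% in size.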
Sequence of Rap guanine nucleotide exchange factor 4 (Homo sapiens) (Q8WZA2 whole entry, looked up): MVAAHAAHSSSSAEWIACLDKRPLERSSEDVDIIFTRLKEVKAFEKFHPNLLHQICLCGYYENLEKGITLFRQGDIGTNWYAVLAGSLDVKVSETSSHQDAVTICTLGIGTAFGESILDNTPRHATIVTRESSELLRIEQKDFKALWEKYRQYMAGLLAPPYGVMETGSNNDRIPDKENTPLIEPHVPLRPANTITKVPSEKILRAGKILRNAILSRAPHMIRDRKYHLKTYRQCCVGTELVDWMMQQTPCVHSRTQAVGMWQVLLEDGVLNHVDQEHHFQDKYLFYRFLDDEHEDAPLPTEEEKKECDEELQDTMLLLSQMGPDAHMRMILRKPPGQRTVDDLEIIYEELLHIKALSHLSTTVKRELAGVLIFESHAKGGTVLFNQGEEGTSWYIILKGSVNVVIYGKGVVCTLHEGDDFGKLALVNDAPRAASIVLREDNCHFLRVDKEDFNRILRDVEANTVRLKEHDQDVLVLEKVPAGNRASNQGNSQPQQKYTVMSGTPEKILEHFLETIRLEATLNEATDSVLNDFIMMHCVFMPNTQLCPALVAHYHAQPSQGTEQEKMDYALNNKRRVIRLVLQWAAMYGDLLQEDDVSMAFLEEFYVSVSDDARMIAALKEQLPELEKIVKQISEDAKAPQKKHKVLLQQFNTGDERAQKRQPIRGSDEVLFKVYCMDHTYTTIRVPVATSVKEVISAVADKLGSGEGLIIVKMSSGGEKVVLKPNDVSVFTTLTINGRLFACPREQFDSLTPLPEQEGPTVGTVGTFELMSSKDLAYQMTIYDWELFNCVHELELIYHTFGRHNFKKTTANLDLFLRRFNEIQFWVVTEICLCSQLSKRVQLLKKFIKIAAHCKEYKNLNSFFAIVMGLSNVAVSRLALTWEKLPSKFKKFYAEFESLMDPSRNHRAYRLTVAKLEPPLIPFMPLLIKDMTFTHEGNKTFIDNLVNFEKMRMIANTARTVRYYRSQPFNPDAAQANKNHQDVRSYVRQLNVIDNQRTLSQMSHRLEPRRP
Experiment [3] shares this target. Nature of the experiment: Confirmatory qHTS for antagonist of cAMP-regulated guanine nucleotide exchange factor 4 (EPAC2) (AID 1645885). Note: nearly all actives have a fitted effect of over 25% in size. Note: potency is the fitted concentration of half-maximal effect.
The target in experiment [4] is Rap guanine nucleotide exchange factor 3 (Homo sapiens) (UniProt O95398). Nature of the experiment: Counterscreen qHTS for agonist of cAMP-regulated guanine nucleotide exchange factor 3 (EPAC1) (AID 1645889). Note: % of control where 0% means no effect; nearly all actives have a fitted effect of over 40% in size. The essentials:
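Rap1B–BODIPY-GDP (250 nM) with 50 uM GDP; compounds pin-transferred to 9.74 nM–152 uM final (activator) or from 7.32 nM upwards (inhibitor). Fluorescence Ex/Em 480/540 nm read at 5 and 30 min, then after adding cAMP or buffer, at room temperature.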

On to `CC(C)CCOP(=O)(c1ccc(N(C)C)cc1)C(O)c1ccc(Cl)cc1Cl` (centres undefined), for which the Potency entry in experiment [1], in experiment [2] and in experiment [4] was “inactive” in each case. Besides, in experiment [3], the Potency was 19 µM (active).

Consider `COC(=O)CC1(c2ccc(OC)cc2)C(=O)c2ccccc2C1=O`, for which the Potency entry in experiment [1], in experiment [2], in experiment [3] and in experiment [4] was “inactive” in each case.

In the case of `COc1ccc2sc(-c3ccc(SC)cc3)c(C#CC(C)(C)O)c2c1`, the Potency result in experiment [1], in experiment [2], in experiment [3] and in experiment [4] was “inactive” throughout.

Consider `COc1cc(/C=C(\C#N)C(=O)Nc2ccccc2C(=O)O)cc(Cl)c1OC`, for which the Potency entry in experiment [1], in experiment [2], in experiment [3] and in experiment [4] was “inactive” throughout.

Consider `COCOCCn1cc(CN2CCS(=O)(=O)N(Cc3ccc(-c4ccc(OC)cc4)cc3)C(CC(C)C)C2=O)nn1` (centres undefined), for which the Potency result in experiment [1], in experiment [2], in experiment [3] and in experiment [4] was “inactive” throughout.

As to `CCCC[C@@H]1C[C@H]1[C@@H](NC(=O)c1ccco1)c1ccc(Cl)cc1`, the Potency entry in experiment [1], in experiment [2], in experiment [3] and in experiment [4] was “inactive” each time.

With `CC(C)(C)c1ccc(S(=O)(=O)NC(=O)C2(C)CCN2C(=O)Cc2ccc(-c3ccccc3)cc2)cc1` (centres undefined), the Potency result in experiment [1] and in experiment [3] was “inactive” throughout. The activation in experiment [2] was -4.75% [at 17.1 µM, percent relative to cAMP agonist control]; in experiment [4], 6.27% [at 30.8 µM].

With `COc1ccc(N2C(=O)Cc3cc(OC)c(OC)cc3C2c2ccc(F)cc2)cc1` (centres undefined), the Potency entry in experiment [1], in experiment [2], in experiment [3] and in experiment [4] was “inactive” throughout.

Consider `Cc1occc1C(=O)N/N=C/C1=C(N2CCOCC2)C(=C/c2ccc(Cl)cc2Cl)/CC1`, for which the Potency entry in experiment [1], in experiment [2], in experiment [3] and in experiment [4] was “inactive” throughout.

`C/C(=N\NC(=O)c1ccc(N/N=C(\C)c2ccc(O)cc2)cc1)c1ccc(O)cc1`: the Potency entry in experiment [1] and in experiment [3] was “inactive” throughout. For the same compound, the activation in experiment [2] is 15.6% [at 17.1 µM, percent relative to cAMP agonist control]; in experiment [4], 11.7% [at 30.8 µM].

`Cc1cc(C)c(OCC(=O)N(Cc2ccco2)Cc2ccco2)c(C)c1`: the Potency entry in experiment [1], in experiment [2], in experiment [3] and in experiment [4] was “inactive” in each case.

On to `CC(C)CCOP(=O)(c1ccc(N(C)C)cc1)C(O)c1c(Cl)cccc1Cl` (centres undefined), for which the Potency entry in experiment [1] and in experiment [3] was “inactive” each time. The activation in experiment [2] was 13.3% [at 17.1 µM, percent relative to cAMP agonist control]; in experiment [4], 2.73% [at 30.8 µM].

Take `O=C1OC(c2ccccc2)Sc2ccccc21` (centres undefined): the Potency result in experiment [1] and in experiment [3] was “inactive” throughout. Moreover, the activation was 4.47% [at 17.1 µM, percent relative to cAMP agonist control] in experiment [2] and -3.76% [at 30.8 µM] in experiment [4].

Take `O=C(CSc1nnc(-c2cccs2)n1Cc1ccco1)Nc1ccc2c(c1)OCO2`: the Potency entry in experiment [1], in experiment [2], in experiment [3] and in experiment [4] was “inactive” throughout.

As to `CCC(NC(=O)c1ccccc1NC(=O)c1ccco1)C(=O)NNC(=O)c1ccc(OC)cc1` (centres undefined), the Potency result in experiment [1] and in experiment [3] was “inactive” throughout. Moreover, the activation in experiment [2] was 0.808% [at 17.1 µM, percent relative to cAMP agonist control]; in experiment [4], 9.27% [at 30.8 µM].

In the case of `Cc1cc(/C=C2\SC(=S)NC2=O)cc(C)c1O`, the Potency result in experiment [1], in experiment [2] and in experiment [4] was “inactive” throughout. For the same compound, the Potency in experiment [3] was 0.675 µM (active).

With `CC(=O)N(CCC(c1ccco1)C(C)C)Cc1ccc(Cl)cc1` (centres undefined), the Potency result in experiment [1], in experiment [2], in experiment [3] and in experiment [4] was “inactive” throughout.

For `Cc1cc(-c2ccc(/C=N/n3cnnc3)o2)ccc1Cl`, the Potency entry in experiment [1], in experiment [2], in experiment [3] and in experiment [4] was “inactive” each time.

Take `Cc1cc(C)cc(N(CC(=O)Nc2ccc(C(F)(F)F)cc2)S(=O)(=O)c2c(C)[nH]c(=O)[nH]c2=O)c1`: the Potency entry in experiment [1], in experiment [2], in experiment [3] and in experiment [4] was “inactive” throughout.

On to `CC1(C)CC(CCN(Cc2ccccc2)C(=O)c2ccco2)(c2ccccc2)CCO1` (centres undefined), for which the Potency result in experiment [1], in experiment [2], in experiment [3] and in experiment [4] was “inactive” each time.

Turning to `CCCc1nc2ccc(C(=O)OC)cn2c1Cc1ccccc1C(F)(F)F`, the Potency result in experiment [1], in experiment [2] and in experiment [4] was “inactive” in each case. Also, in experiment [3], the Potency is 30.1 µM (active).

For the compound `COCOCCn1cc(CN2CCS(=O)(=O)N(Cc3ccc(-c4ccc(F)cc4)cc3)C(CC(C)C)C2=O)nn1` (centres undefined), the Potency result in experiment [1], in experiment [2] and in experiment [4] was “inactive” throughout. Also, in experiment [3], the Potency was 8.49 µM (active).

With `C=CCn1c(SCC(=O)Nc2cc(Cl)ccc2C(=O)O)nc2sc(C)c(C)c2c1=O`, the Potency result in experiment [1] and in experiment [3] was “inactive” each time. Also, the activation in experiment [2] is 10.1% [at 17.1 µM, percent relative to cAMP agonist control]; in experiment [4], 1.53% [at 30.8 µM].

On to `CCn1cc(CN2CCc3c([nH]c4ccccc34)C2c2cccc(OC)c2)c(C)n1` (centres undefined), for which the Potency result in experiment [1] and in experiment [3] was “inactive” each time. Further, the activation in experiment [2] was -1.07% [at 17.1 µM, percent relative to cAMP agonist control]; in experiment [4], 8.44% [at 30.8 µM].

`CCO[C@H]1OC(C(=O)NCc2ccccc2)=C[C@@H](c2ccc(C(F)(F)F)cc2)[C@@H]1CCCO`: the Potency entry in experiment [1], in experiment [2], in experiment [3] and in experiment [4] was “inactive” each time.

As for `CCC[C@H]1CC(=O)C=C(c2ccsc2)ON1C(=O)OC(C)(C)C`, the Potency result in experiment [1], in experiment [2], in experiment [3] and in experiment [4] was “inactive” throughout.
